Hits are enriched below; roughly 1.3% of the tested compounds scored in any of these assays.
IL2 activator: qHTS of IL-2 Activators; IL-2 activation reporter assay, cell-based qHTS; stimulated with anti-CD3/CD4/CD28 beads; in transgenic mouse T cells; activation, % (series mostly up to about 46 µM); 0.065% of 360,000 active; AID 652025, 2013; in the data active = activation above about 50%; inconclusive = mostly about 30% to 49%; also: 0% is about no effect
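Readout: EGFP and DsRed signals by fluorescent plate cytometry. Unstimulated transgenic mouse T cells received compound 60 min before antibody-bead stimulation, then incubated 18 h at 37 degrees C.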
BRCA1 expr up: qHTS Assay to Identify Small Molecule Activators of BRCA1 Expression | MCF7-BRCA1-FFLuc reporter, luminescence, 48 h; response scale: scaled: vehicle 0%, 10 µM genistein 100% | Potency, µM (titrated, usually from 46.1 µM), for inactives: at the highest dose activation, most hits filed as activators | 1.1% of 380,000 active; also: potency is read from the fitted curve at half-maximal effect; nearly all actives have a fitted effect of over 80% in size
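Using MCF7 cells harboring a BRCA1 firefly luciferase reporter, plated 2 h before compound pinning, the screen measured luminescence after 48 h incubation. Responses were normalized to DMSO and 10 microM genistein, then fitted for concentration-effect.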
TSG101-PTAP inh: qHTS Assay for Iinhibitors of HIV-1 Budding by Blocking the Interaction of PTAP/TSG101; Fluorescence polarization, FITC-PTAP peptide / Tsg101 binding; Potency, µM (top dose mostly 115 µM), for inactives: top-dose activity change, negative = inhibition, usual class: inhibitors; 340,000 tested, under 10 active; Tumor susceptibility gene 101 protein (Homo sapiens), Q99816; active = well fitted inhibition curve with a large enough effect in the main read-out, with a control signal flat, not every such curve was filed as active; inconclusive = small, poorly fitted or top-dose-only effect, or effect the other way, or a change in a side signal; inactive = no such curve, though single readings can be large or run the other way; also: potency is read from the fitted curve at half-maximal effect; % of control where 0% means no effect
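Compounds were pin-transferred onto Tsg101 binding domain (10 uM final) in HEPES pH 7.5 buffer, then FITC-PTAP peptide was added at 50 nM final. After 20 min at RT, polarization reported peptide displacement across a qHTS concentration series.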
TRPML1 inh: qHTS for Inhibitors of the Human Mucolipin Transient Receptor Potential 1 (TRPML1) | TRPML1-inducible cells, Ca2+ dye fluorescence, FDSS; hits give low values; inhibition of EC80 agonist-evoked calcium signal | 0.02% of 390,000 active | activity change, negative = inhibition, % (concentration not given with the values); in the data active = activity change below about -50%; inconclusive = between about -30% and that limit;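 also: stimulus is agonist 54-4 at its EC80 concentration; % is scaled to controls: 0 for no effect and ±100 for the full control effect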
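Tet-induced TRPML1-DL cells loaded with Ca8 no-wash calcium dye were read kinetically on FDSS. Compound addition was followed by EC80 agonist 54-4 (4 uM final); inhibition was read over 110 s.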
TRPML1 agonist: qHTS for Agonists of the Human Mucolipin Transient Receptor Potential 1 (TRPML1); Mucolipin-1 (Homo sapiens), Q9GZU1; 0.12% of 410,000 active; activation, % (concentration not given with the values); TRPML1-expressing cells, Ca2+ dye fluorescence, FDSS; in the data active = activation above about 50%; inconclusive = mostly about 30% to 49%; also: 0% is about no effect
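TRPML1-DL cells, Tet-induced overnight (~16 h, 37 degrees C), loaded 45-90 min at room temperature with Ca8 no-wash calcium dye plus quencher. FDSS fluorescence: 10 s baseline, compound pin-transfer, 110 s agonist read, then EC80 54-4 (4uM final) and 110 s antagonist read.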
PKM2 act: qHTS Assay for Activators of Human Muscle isoform 2 Pyruvate Kinase; purified PKM2, Kinase-Glo ATP luminescence, activation; response scale: 0% is enzyme alone, no compound; Potency, µM (highest dose often 57.5 µM), without a hit: at the top dose activation, usual class: activators; 0.34% of 260,000 active; also: potency is read from the fitted curve at half-maximal effect; % is scaled to controls: 0 for no effect and ±100 for the full control effect; nearly all actives have a fitted effect of over 55% in size
Target sequence (P14618 whole entry, looked up, canonical isoform): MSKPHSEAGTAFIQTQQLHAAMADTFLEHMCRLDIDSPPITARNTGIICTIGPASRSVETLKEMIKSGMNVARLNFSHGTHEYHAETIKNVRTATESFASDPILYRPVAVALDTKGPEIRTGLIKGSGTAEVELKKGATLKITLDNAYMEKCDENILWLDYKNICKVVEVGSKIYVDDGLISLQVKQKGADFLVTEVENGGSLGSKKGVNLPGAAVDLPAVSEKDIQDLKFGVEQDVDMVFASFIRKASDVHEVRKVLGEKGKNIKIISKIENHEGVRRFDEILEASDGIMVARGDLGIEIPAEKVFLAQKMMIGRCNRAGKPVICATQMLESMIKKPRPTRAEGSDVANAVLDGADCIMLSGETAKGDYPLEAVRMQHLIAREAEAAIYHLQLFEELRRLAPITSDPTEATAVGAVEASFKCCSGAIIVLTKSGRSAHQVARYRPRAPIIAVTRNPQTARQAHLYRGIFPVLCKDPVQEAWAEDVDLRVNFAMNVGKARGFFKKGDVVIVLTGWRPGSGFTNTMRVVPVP
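Purified hPK-M2 (>95%) run at intermediate activity with 0.1 mM ADP and 0.5 mM PEP in 50 mM imidazole pH 7.2, KCl, MgCl2; 1 h room temperature. ATP formed read by Kinase-Glo luminescence; normalized to uninhibited and no-enzyme controls.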
HeLa tox: Secondary assay for Activators of Human Pyruvate Kinase M2 isoform - Cell Titer Glo cytotoxicity assay | shares compounds with PKM2 act | HeLa viability, CellTiter-Glo ATP luminescence, 24 h | activity change, negative = cytotoxicity, % at 57.5 µM | 230 tested, under 10 active; also: % of control where 0% means no effect
Numbers without * were called inactive; u = inconclusive; x = no result shown; [ ] = remark or other dose. Unless noted, calls follow the shape of the dose curve; as a rule, active = well fitted curve in the direction sought with a large enough effect; inconclusive = small, poorly fitted or top-dose-only effect, or another doubt; inactive = no such curve, though single readings can be large; an effect the other way counts as inactive or inconclusive.

SMILES	IL2 activator	BRCA1 expr up	TSG101-PTAP inh	TRPML1 inh	TRPML1 agonist	PKM2 act	HeLa tox
O=C(NCc1cccs1)c1ccncc1	-2	-1%	-3%	-3	0	13%	x
CCOC(=O)c1cccc(NS(=O)(=O)c2ccc(-c3cnc(C4CC4)o3)cc2)c1	x	-51%	x	47	1	x	x
N=c1n(CC(=O)c2ccc([N+](=O)[O-])cc2)c2ccccc2n1Cc1ccc(Cl)cc1	65*	-58%	18%	-14	1	8%	x
Cc1cc2c(s1)c1cnn(Cc3ccc(C(C)C)cc3)c(=O)c1n2C	x	x	x	x	x	x	-7
O=C(C[N+]1(CCO)CCOCC1)c1ccc(F)c2ccccc12	x	-47%	x	x	2	x	x
O/N=C(/CBr)c1ccc2ccccc2c1	x	5%	x	x	-1	x	x
Cc1cccc(NS(=O)(=O)c2cc3c(cc2C)NC(=O)CO3)c1	-3	21%	0%	5	0	0.71µM*	-15
Cc1nc(-c2ccc(C(=O)Nc3ccc(F)cc3)cc2)cs1	-2	u	-1%	20	1	-21%	x
CNc1c([N+](=O)[O-])cnn1-c1ccc(Cl)cc1	-3	-12%	0%	-1	0	7.9µM*	8
CCCOc1ccc(CNC(=O)C(CC)n2nc(C)c3sc4ccccc4c3c2=O)cc1 (stereo not given)	x	x	x	-7	0	x	x
CCn1c(N)c(C(=O)NCc2ccco2)sc1=S	-1	-4%	-6%	-16	-1	3.5µM*	-26
Cc1ccccc1C(=O)Nc1cccc(-c2nc3cccnc3s2)c1	x	x	x	-2	1	x	x
CCCCN(CCCC)c1ncnc2nc[nH]c12	1	-21%	-7%	17	4	6%	x
Cc1ccc(-c2noc(-c3cccs3)n2)cc1	-1	-3%	-1%	-7	1	7%	x
C=CCn1c(O)c(C=Nc2ccccc2)sc1=S	0	u	-8%	-10	2	1%	x
CCn1c(C(=O)N2CCCC(C(=O)N3CCN(c4ccccc4)CC3)C2)cc2sccc21 (stereo not given)	x	x	x	u	61*	x	x
O=c1c2ccc(Cl)cc2[nH]c(=S)n1Cc1cccnc1	0	-1%	0%	24	0	3.2µM*	3
COc1cc(OC)c(OC)cc1/C=c1\[nH]c(=O)/c(=C/c2cc(OC)c(OC)cc2OC)[nH]c1=O	x	x	x	x	0	x	x
Cc1cc(C)c2c(c1)-c1c(ssc1=S)C(C)(C)N2C(=O)CN1C(=O)c2ccccc2C1=O	-2	-33%	-2%	u	67*	-22%	x
CCOc1ccc(S(=O)(=O)c2cn(C)c3ccccc3c2=O)cc1	x	x	x	5	-1	x	x
Cc1cc2c(s1)c1cnn(Cc3c(F)cccc3F)c(=O)c1n2C	x	x	x	x	x	x	8
COC(=O)c1ccc(COc2cc(O)c3c(c2)OC(C)(C)CC3=O)cc1	-1	-6%	-5%	-2	0	-3%	x
O=C(Nc1cccc(C(=O)N2CCN(c3ccc(Cl)cc3)CC2)c1)c1nsc2ccccc12	x	x	x	-11	2	x	x
COc1ccc(S(=O)(=O)c2ccc(O)cc2)cc1	2	-18%	-5%	17	5	4.5µM*	0
CCCCSCCCNC(=O)c1c[nH]c2ccc(S(=O)(=O)Nc3cccc(OC)c3)cc2c1=O	x	x	x	-22	3	x	x
SMILES	IL2 activator	BRCA1 expr up	TSG101-PTAP inh	TRPML1 inh	TRPML1 agonist	PKM2 act	HeLa tox
CCc1ccc(CNC(=O)c2ccc(-c3nc(CS(=O)(=O)c4ccccc4)c(C)o3)cc2)cc1	x	x	x	1	-1	x	x
COc1cccc(-c2nn(C)c3sc(C(=O)NCc4ccc(C)o4)cc23)c1	-1	-50%	-4%	-1	0	2.5µM*	u
COCC(=O)Nc1nc2ccccc2s1	-1	72%	-3%	-3	0	-3%	x
C/C=C\C=C/C(=O)Nc1cccc(C2=NOC3(C2)C[C@@H](C(N)=O)N(C(=O)/C=C/C=C\C)C3)c1 (stereo not given in full)	1	4%	-5%	5	0	1.4µM*	4
COC(=O)c1ccc(COC(=O)CNC(=O)c2ccc(OC)cc2)cc1	-1	5µM*	1%	0	-1	x	x
Cc1ccc(S(=O)(=O)N2CCN(c3nc(-c4cccs4)nc4c3ncn4COC(=O)C(C)(C)C)CC2)cc1	x	0%	x	x	0	x	x
Cc1cccc(N2CCN(C(=O)c3c(C)nn(Cc4ccccc4Cl)c3C)CC2)c1C	-3	-68%	-1%	-5	2	3.5µM*	u
Cc1cc2c(s1)c1cnn(Cc3cc(C(F)(F)F)cc(Cl)c3F)c(=O)c1n2C	x	x	x	x	x	x	14
O=C(C1CCC1)N1CCc2cc(S(=O)(=O)Nc3ccc4c(c3)OCO4)ccc21	-3	-35%	-8%	24	1	2.8µM*	-27
COc1ccc(C(=O)N/N=C/c2ccc(N3CCOCC3)o2)cc1OC	-3	0%	1%	3	0	2.5µM*	1
C/C(=N\NC(=O)c1cccs1)C(C)(C)C	1	52%	-7%	2	1	-4%	x
Cc1ccccc1CNC(=O)CCC(=O)N1CCSc2ccccc21	x	x	x	23	2	x	x
CCn1c(SCC(=O)Nc2cc(C)on2)nc2c1c(=O)n(C)c(=O)n2C	-1	3%	-4%	4	1	25%	x
c1ccc(CSc2nnc3c4ccccc4c4ccccc4c3n2)cc1	x	x	x	x	x	-6%	x
CCc1nnc(NC(=O)CSc2nnc3c4ccccc4n(C)c3n2)s1	1	-8%	-5%	27	1	1.4µM*	-2
Cc1ccc(Cl)cc1NC(=O)Cn1c(=O)cc(C)c2c(C)nn(C)c21	x	5%	x	0	0	x	x
O=c1[nH]c(CN2CCN(c3ccc(O)cc3)CC2)nc2scc(-c3ccc(Cl)cc3)c12	0	-45%	-10%	16	0	2.8µM*	-7

Screens from PubChem BioAssay.
